The values below come from PubChem BioAssay (NCATS).

Results filed as inconclusive are left out. Where a call stands in place of a potency, no number is given. Activity calls are given as the source filed them. Calls follow the shape of the dose curve; as a rule, active = well fitted curve in the direction sought with a large enough effect; inconclusive = small, poorly fitted or top-dose-only effect, or another doubt; inactive = no such curve, though single readings can be large; an effect the other way counts as inactive or inconclusive.

The nature of the first assay: P-glycoprotein substrates identified in KB-3-1 adenocarcinoma cell line, qHTS therapeutic library screen (AID 1346986). Also: nearly all actives have a fitted effect of over 60% in size. The following applies: KB-3-1 parental cells viability, CellTiter-Glo, 72 h; series mostly up to 44.5 µM. Summed up:
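Viability read by CellTiter-Glo after 72 h compound exposure in dose-response of KB-3-1 and KB-8-5-11 (P-gp-high) cells. Hits needed AC50 < 10 uM, >50% maximum response and curve class -1.1 to -2.4. Cherry-picks retested ± tariquidar, including pcDNA/MDR-19 HEK-293 pair.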
With `COC(=O)c1cc(OC)cc(OC)c1C(=O)c1c(OC)cc2c(c1O)C1CCCC(C)(O2)O1` (stereo not drawn), the Potency entry is “inactive”. For `C[C@@H]1O[C@@H](O[C@H]2[C@H](O)[C@@H](O[C@@H]3O[C@H](CO)[C@@H](O)[C@H](O[C@@H]4O[C@H](CO)[C@@H](O)[C@H](O)[C@H]4O)[C@H]3O)[C@H](O[C@H]3CC[C@@]4(C)C(=CC[C@@H]5C4CC[C@@]4(C)C5C[C@@H]5OC6(CC[C@@](C)(CO[C@@H]7O[C@H](CO)[C@@H](O)[C@H](O)[C@H]7O)O6)[C@@H](C)[C@@H]54)C3)O[C@@H]2CO)[C@H](O)[C@H](O)[C@H]1OC1OC(CO)C(O)C(O)C1O` (stereo partly drawn), the outcome is “inactive [at 9.29 µM]”. Consider `COc1cc(O)cc(/C=C/c2ccc(O[C@@H]3O[C@H](CO)[C@@H](O)[C@H](O)[C@H]3O)cc2)c1`, for which the Potency result is “inactive”.

A short description of a further assay: P-glycoprotein substrates identified in KB-8-5-11 adenocarcinoma cell line, qHTS therapeutic library screen (AID 1346987). Also: nearly all actives have a fitted effect of over 65% in size. Also: potency is read from the fitted curve at half-maximal effect. To be noted: KB-8-5-11 (P-gp overexpressing) viability, CellTiter-Glo, 72 h; series mostly up to 44.5 µM. Summed up:
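Compounds are pinned in dose-response onto KB-8-5-11 cells (500 cells/well, colchicine-free medium) and left 72 h at 37 degree C. CellTiter-Glo luminescence then yields AC50 values.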
Background: qHTS replaces the single test concentration by a dilution series.
As for `Cc1ccc(C(=O)N(CCCN)C(c2oc3cc(Cl)ccc3c(=O)c2Cc2ccccc2)C(C)C)cc1` (stereo not drawn), the Potency is 0.517 µM (active). Same read-out and setting: the result for `CC1(C)CC2C(O)c3cocc3CC(C)(O)C2C1` (stereo not drawn) reads “inactive”. For `COc1ncc2cc(C(=O)Nc3cc(C(=O)NCc4cccc(Cl)c4)ccc3Cl)c(=O)[nH]c2n1`, the Potency was 5.8 µM (active). In the case of `COC(=O)C1=COC(O[C@@H]2O[C@H](CO)[C@@H](O)[C@H](O)[C@H]2O)[C@H]2[C@@H]1[C@H](OC(=O)CCc1ccc(O)cc1)C[C@]2(C)O` (stereo partly drawn), the Potency result is “inactive”.

As to `COc1ncc(Nc2ncc([C@H](C)N3CCN(S(C)(=O)=O)CC3)cc2-c2nc(C)nc(N)n2)cc1F`, the Potency is 9.2 µM (active). `C[C@@]12C[C@]3(O)O[C@H](O1)[C@]1(COC(=O)c4ccccc4)[C@H]3C[C@@]12O[C@@H]1O[C@H](CO)[C@@H](O)[C@H](O)[C@H]1O`: the Potency result is “inactive”. As for `COC(=O)C1=C2Nc3ccccc3C23CCN2CCCC(C(C)O)(C1)C23` (stereo not drawn), the Potency entry is “inactive”.

As to `CC1(C)CC[C@]2(C(=O)O)CC[C@]3(C)C(=CCC4[C@@]5(C)CC[C@H](O[C@@H]6O[C@H](CO)[C@@H](O)[C@H](O)[C@H]6O[C@@H]6O[C@H](CO)[C@@H](O)[C@H](O)[C@H]6O)[C@@](C)(CO)C5CC[C@]43C)[C@@H]2C1` (stereo partly drawn), the Potency result is “inactive”. On to `CC(=O)O[C@@H]1c2c(C)coc2C(=O)[C@@]23O[C@@H]2CC[C@H](C)[C@@]13C`, for which the Potency result is “inactive”.

In the case of `C[C@@H]1O[C@@H](O[C@H]2[C@H](O)[C@@H](C(=O)O)O[C@@H](O[C@H]3CC[C@@]4(C)C(CC[C@]5(C)C4CC=C4C6CC(C)(C)CC[C@]6(C(=O)O)CC[C@]45C)C3(C)C)[C@@H]2O[C@@H]2OC[C@@H](O)[C@H](O)[C@H]2O)[C@H](O)[C@H](O)[C@H]1O` (stereo partly drawn), the outcome was “inactive [at 9.29 µM]”. Consider `CCN(CC)Cc1ccc(C(=O)N(CCc2ccccc2OC)[C@@H]2CCNC2)cc1`, for which the Potency entry is “inactive”. Still for that read-out and setting: the result for `CN(C)C/C=C/C(=O)Nc1cccc(C(=O)Nc2ccc(Nc3nccc(-c4cccnc4)n3)cc2)c1` reads “inactive”. The same measure, in the same setting: in the case of `COC(=O)c1cc(OC)cc(OC)c1C(=O)c1c(OC)cc2c(c1O)C1CCCC(C)(O2)O1` (stereo not drawn) it was “inactive”. With `C[C@@H]1O[C@@H](O[C@H]2[C@H](O)[C@@H](O[C@@H]3O[C@H](CO)[C@@H](O)[C@H](O[C@@H]4O[C@H](CO)[C@@H](O)[C@H](O)[C@H]4O)[C@H]3O)[C@H](O[C@H]3CC[C@@]4(C)C(=CC[C@@H]5C4CC[C@@]4(C)C5C[C@@H]5OC6(CC[C@@](C)(CO[C@@H]7O[C@H](CO)[C@@H](O)[C@H](O)[C@H]7O)O6)[C@@H](C)[C@@H]54)C3)O[C@@H]2CO)[C@H](O)[C@H](O)[C@H]1OC1OC(CO)C(O)C(O)C1O` (stereo partly drawn), the outcome was “inactive [at 9.29 µM]”.

For `CC(O)CCC1C(CO[C@@H]2O[C@H](CO)[C@@H](O)[C@H](O)[C@H]2O)CC(O)CC1(C)C` (stereo partly drawn), the Potency result is “inactive”. Same read-out and setting: in the case of `C/C=C/C=C/C(=O)N1CC[C@]23c4ccccc4N[C@H]4N(C)c5cccc6c5[C@@]42CCN([C@H]6C2OC2(C)C)[C@H]13` (stereo partly drawn) it was “inactive”; in that of `CC(C)(C#N)c1ccc(N2C(=O)OCc3cnc4ccc(-c5cnc6ccccc6c5)cc4c32)cc1`, 3.66 µM (active).

`O=C(OC[C@H]1O[C@H](O[C@]2(CO)O[C@H](CO)[C@@H](O)[C@@H]2O)[C@H](O)[C@@H](O)[C@@H]1O)c1ccccc1`: the Potency result was “inactive”. The same measure, in the same setting: the result for `CC(O)/C=C/C1C(C)C(O[C@@H]2O[C@H](CO)[C@@H](O)[C@H](O)[C@H]2O)C(O)CC1(C)C` (stereo partly drawn) reads “inactive”; that for `COc1cc(/C=C/CO)cc(OC)c1O[C@@H]1O[C@H](CO[C@@H]2O[C@H](CO)[C@@H](O)[C@H](O)[C@H]2O)[C@@H](O)[C@H](O)[C@H]1O`, “inactive”.
